Results taken from PubChem BioAssay (NCI).
Where “and” joins values, the source holds several entries; their conditions need not be identical. Equal values may be shown once. Compounds without any hit were thinned out: in the full panel of roughly 83,000, 20% have a hit.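 Compound tested at a single concentration for 48 hours in 96-well plates; a percent growth value below 10 was scored as active.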 Calls of active or inactive are those of the source.

test system: MDA-MB-468 breast; test: NCI-60 one-dose screen, 48 h (100 = growth as untreated, 0 = no growth, -100 = all killed); details: 10 µM unless noted

| Compound | growth |
| --- | --- |
| O=c1ccc(N=Nc2ccccc2)ccc1Cl | -51.2% (active) |
| COc1cc(C(C)n2cc(-c3ccccc3)nn2)ccc1OC1CCCC1 (stereo not given) | 5.07% (active) |
| CC1=C(C)C(=O)C(Nc2cccc(C(F)(F)F)c2)=C(Br)C1=O | -61.4% (active) |
| O=C(NCc1cccc(CNC(=O)Nc2nc3ccccc3[nH]2)c1)Nc1nc2ccccc2[nH]1 | -20.2% (active) |
| CN(C)CCS(=O)(=O)CCN(C)C | 105% (inactive) |
| CN1CCN(Cc2ccc(/C=N/Nc3ccnc4cc(Cl)ccc34)cc2)CC1 | 77.1% (inactive) |
| OC(c1cc(-c2ccccc2)nc2ccc(Cl)cc12)C1CCCCN1 (stereo not given) | -17.1% (active) |
| COc1cc(/C=C2\Oc3cc(OCC(=O)c4ccccc4)ccc3C2=O)cc(OC)c1OC | 97% (inactive) |
| CCNC(=O)Oc1ccc(/C(=C(/CC)Cc2ccccc2)c2ccc(OCCN3CCCC3)cc2)cc1 | 87.5% (inactive) |
| C=C(C)[C@@H]1CC[C@]2(C=NCCCNCCCCNCCCN)CC[C@]3(C)[C@H](CC[C@@H]4[C@@]5(C)CCCNC(C)(C)[C@@H]5CC[C@]43C)[C@@H]12 | 98.5% (inactive) |
| CCCCn1sc(=O)n(Cc2ccc(CNC(=O)OCc3ccc4c(Cl)cc(Cl)c(O)c4n3)cc2)c1=O | 72.4% (inactive) |
| Oc1[nH]c2ccccc2c1/C=c1/ccc2c(c1)N=C(c1ccc(C(F)(F)F)cc1)N=2 | 43.6% (inactive) |
| O=C1/C(=C/c2ccccn2)CCc2ccccc21 | 98.4% (inactive) |
| CCN(CC)CCOC(=O)c1cccnc1 | 94.9% (inactive) |
| Cc1c(N)ccc(-c2ccc(N)c(C)c2S(=O)(=O)O)c1S(=O)(=O)O | 115% (inactive) |
| CC1CCC2C(C)(C)C3CC12CC1OC13C (stereo not given) | 99.8% (inactive) |
| Clc1ccc(/C=C/c2ccc3ccccc3n2)cc1 | -11.4% (active) and 73.5% (inactive) and 80.5% (inactive) |
| O=C(c1ccccc1)C1C(=O)N2C(=S)N(c3ccccc3)C(=O)C2C1c1ccc(Cl)cc1 (stereo not given) | 0.678% (active) |
| COc1ccc(-c2nc(N=Nc3c(O)[nH]c4ccccc34)nc(N3CCOCC3)c2C#N)cc1 | 71% (inactive) |
| CCCCC(O)(c1ccc(Cl)cc1)C(CN1CCOCC1)c1ccc(Cl)cc1 (stereo not given) | 24.7% (inactive) |

| Compound | growth |
| --- | --- |
| O=C1/C(=C/c2ccc([N+](=O)[O-])cc2)CN(C(=O)CCN2CCC(=NO)CC2)C/C1=C\c1ccc([N+](=O)[O-])cc1 | -33.6% (active) |
| Cc1ccc(-n2cc(/C=C/C(=O)c3ccc(O)cc3)c(-c3ccc(S(C)(=O)=O)cc3)n2)cc1 | 93.8% (inactive) |
| Nc1c(-c2nc3ccccc3c(=O)[nH]2)nnn1-c1ccc(Cl)cc1 | 105% (inactive) |
| C#CCn1cc(C=C2C(=O)NC(=S)NC2=O)c2cc(Cl)ccc21 | 32.5% (inactive) |
| CCOC(=O)c1ccc(NC(=O)Nc2ncc(Cl)cc2Cl)cc1 | 95.1% (inactive) |
| NC(=O)c1cc(I)ccc1NC(=O)/C=C/c1ccccc1 | 51.9% (inactive) |
| COc1ccc2cc(-c3nn(-c4ccc(C(=O)O)cc4)cc3CO)ccc2c1 | 109% (inactive) |
| COc1ccc(-c2ncnc3c2ncn3CC#CCCl)cc1 | 20.8% (inactive) |
| Nc1cc(-c2ccccc2)ccc1O | 93.5% (inactive) |
| OCCn1cccn1 | 103% (inactive) |
| CN(CCn1sc(=O)n(Cc2ccccc2)c1=O)Cc1ccc2c(Cl)cc(Cl)c(O)c2n1 | 42.4% (inactive) |
| CC[C@H](CO)Nc1nc(NCc2ccccc2)c2ncn(C(C)C)c2n1 | 85% (inactive) |
| Cc1nn(-c2nc(-c3cc4ccccc4oc3=O)cs2)c(C)c1N=Nc1ccccc1 | 103% (inactive) |
| COc1ccc(/C=C2\SC(=S)N(CCCN3CCOCC3)C2=O)c(OC)c1 | 87.4% (inactive) |
| COc1ccc(Cn2cc(C(=O)Nc3cccnc3Nc3ccccc3)nn2)cc1 | 92.9% (inactive) |
| CCCCC1(O)CCCCC1 | 94.9% (inactive) |
| C[Si](C)(C)Cc1ccccc1 | 104% (inactive) |
| Cc1c(Cl)ccc2c(C(=O)Cl)cc(-c3ccccc3)nc12 | 101% (inactive) |
| COc1cnc2c(c1)C(=O)c1c-2n(CCCN2CCC(O)CC2)c(=O)c2cc(Cl)ccc12 | 38.5% (inactive) |
| COc1ccc2c(c1)c(-c1nc(-c3c[nH]c4ncccc34)cs1)cn2CCCN1CCOCC1 | 42% (inactive) |
